In PubChem BioAssay (NCI):
The panel holds about 83,000 compounds, 20% with a hit somewhere; the sample as a whole holds those more often.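 Negative percent growth values reflect cell death: -40 means 40% of the cells present at the start died, and -100 means all died.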 Values without a mark were called inactive. Calls of active or inactive are those of the source. The calls were made as follows: active = growth percent below 10; inactive = the rest.

Tests used:
Assay in all cases: NCI-60 one-dose screen, 48 h (100 = growth as untreated, 0 = no growth, -100 = all killed)
Conditions in all cases: 10 µM unless noted
SR leukemia = system: SR leukemia
RPMI-8226 leukemia = system: RPMI-8226 leukemia
OVCAR-8 ovarian = system: OVCAR-8 ovarian
OVCAR-5 ovarian = system: OVCAR-5 ovarian
OVCAR-4 ovarian = system: OVCAR-4 ovarian
SK-OV-3 ovarian = system: SK-OV-3 ovarian
IGROV1 ovarian = system: IGROV1 ovarian
OVCAR-3 ovarian = system: OVCAR-3 ovarian
HS 578T breast = system: HS 578T breast
NCI/ADR-RES ovarian = system: NCI/ADR-RES ovarian
T-47D breast = system: T-47D breast
BT-549 breast = system: BT-549 breast
SW-620 colon = system: SW-620 colon
MCF7 breast = system: MCF7 breast
HCT-116 colon = system: HCT-116 colon
HCC-2998 colon = system: HCC-2998 colon
KM12 colon = system: KM12 colon
MDA-MB-435 melanoma = system: MDA-MB-435 melanoma

| Compound | growth (SR leukemia) | growth (RPMI-8226 leukemia) | growth (OVCAR-8 ovarian) | growth (OVCAR-5 ovarian) | growth (OVCAR-4 ovarian) | growth (SK-OV-3 ovarian) | growth (IGROV1 ovarian) | growth (OVCAR-3 ovarian) | growth (HS 578T breast) | growth (NCI/ADR-RES ovarian) | growth (T-47D breast) | growth (BT-549 breast) | growth (SW-620 colon) | growth (MCF7 breast) | growth (HCT-116 colon) | growth (HCC-2998 colon) | growth (KM12 colon) | growth (MDA-MB-435 melanoma) |
| --- | --- | --- | --- | --- | --- | --- | --- | --- | --- | --- | --- | --- | --- | --- | --- | --- | --- | --- |
| O=C(O)c1ccc(NCc2cn(-c3ccc(C(F)(F)F)cc3)nc2-c2ccc(C(=O)O)cc2)cc1 | 97.3% | 112% | 103% | 103% | 111% | 113% | 106% | 115% | 107% | 104% | 100% | 108% | 110% | 96% | 109% | 107% | 104% | – |
| [O-][n+]1c(Cl)cc(Cl)c2ccccc21 | 89.2% | 95% | 87.4% | 101% | 101% | 94.4% | 104% | 93.7% | 92.2% | 101% | 97.7% | – | 107% | 97.4% | 103% | 104% | 95.1% | 101% |
| Cc1cccc(NC(=O)Nc2ccc(-c3ccc4c(c3)NC(=O)/C4=C\c3ccc[nH]3)cc2)c1 | 23.6% | 91.4% | 105% | 96.3% | 73.4% | 90.5% | 78% | 103% | 95.7% | – | 39.1% | 102% | 73% | 15.3% | 72.7% | 99% | 19.4% | 78.8% |
| N#CC1C(C#N)C2c3ccccc3C=CN2C1C(=O)c1ccc(Br)cc1 (configuration not stated) | 99.9% | 110% | 94.9% | 98% | 54.3% | 108% | 102% | 109% | 103% | 94.7% | 91.8% | 103% | 99.2% | 92.5% | – | 112% | 99.2% | – |
| COc1cc2nc(-c3ccc(Cl)cc3)cc(OCCCN3CCC(O)CC3)c2cc1OC | 15.9% | 23.2% | 42.9% | 45.8% | 68.7% | 74.3% | 33.2% | 71.7% | 66.9% | – | 44.3% | 34.9% | 51.2% | 48.9% | 17.9% | 69.9% | 37.2% | -10.7% (active) |
| O=C(Cc1ccc(/C=C/C(=O)c2nccs2)cc1)Nc1ccccc1 | 2.31% (active) | 67% | 90.5% | 99.9% | 97.2% | 112% | 91.7% | 88.9% | 88.5% | – | 92.8% | 93% | 51.9% | 84.4% | -43.8% (active) | 105% | 70.7% | 100% |
| O=C(/C=C/c1ccc[nH]1)c1ccc(-n2ccc(C(F)(F)F)n2)c(F)c1 | 80.3% | -6.08% (active) | 95.6% | 90.9% | 99.2% | 121% | 93.4% | 99.8% | 98% | 93.1% | 70.9% | -2.69% (active) | 103% | 30.9% | – | 94.2% | 29.6% | – |
| COc1ccc(CNCCN2C(=O)c3ccc4c5c(ccc(c35)C2=O)C(=O)N(CCNCc2ccc(OC)c(OC)c2OC)C4=O)c(OC)c1OC | -23.2% (active) | -25% (active) | -9.78% (active) | -60.1% (active) | -94.1% (active) | 58% | -29.9% (active) | -42.8% (active) | -34.6% (active) | – | -18.4% (active) | -11.4% (active) | -37% (active) | -67.1% (active) | 1.82% (active) | -79.5% (active) | -41.4% (active) | -48.2% (active) |
| O=C(Nc1ccc(NC(=O)c2cc(=O)[nH]c3ccccc23)cc1)Nc1cccc(Cl)c1 | 36.2% | 96.3% | 85.9% | 87.9% | 78.8% | 74.8% | 69% | 89.2% | 93.5% | – | 68.6% | 79% | 89.9% | 76% | 82% | 83.6% | -55.9% (active) | 97% |
| C=C(CBr)[C@@H]1CC[C@]2(COC(C)=O)CC[C@]3(C)[C@H](CC[C@@H]4[C@@]5(C)CCCNC(C)(C)[C@@H]5CC[C@]43C)[C@@H]12 | 10% | 7.96% (active) | 40.4% | 87.3% | 50.8% | 72.5% | 60.1% | 33.7% | 73.7% | – | 25.9% | 36.2% | 31.5% | 21.5% | 15.3% | 50.8% | 41.9% | 54.5% |
| COc1ccc(NC(N)=NCCCOc2ccc(F)cc2)cc1 | 93.6% | 86% | 94.1% | 92.1% | 70.1% | 79.1% | 67.7% | 99.9% | 113% | – | 23.2% | 67.3% | 88.6% | 10.7% | 54% | – | 84.4% | 80.4% |
| O=c1ccc(-c2nc(N3CCOCC3)c3ccccc3n2)c[nH]1 | 100% | 101% | 110% | 83.2% | 94.2% | 105% | 107% | 101% | – | 96.9% | 77% | 97.4% | 107% | 89.1% | 101% | 105% | 107% | 99.7% |
| N#Cc1cccc(-c2ccc3c(c2)NC(=O)/C3=C\c2ccc[nH]2)c1 | 3.89% (active) | 54.1% | 85.9% | 38.5% | 30.9% | 24.1% | 34.2% | 30.7% | – | 76.1% | -28.7% (active) | 17.4% | 51.6% | 10.1% | 73% | 36% | 20.4% | 43.9% |
| CCN(CC)c1ccc(/C=N/NC(=O)CSc2nc3ccccc3c(=O)n2Cc2ccc(S(N)(=O)=O)cc2)c(O)c1 | 10.4% | 17.1% | 20.4% | 45% | 12.6% | 21.6% | 26.4% | 15% | – | 87.2% | 6.32% (active) | 33.6% | 21.4% | 13.3% | – | 20.3% | 15.2% | 13.8% |
| COc1cc(NCCCCCNC(C)(C)C)c2ncccc2c1 | 113% | 7.94% (active) | 102% | 110% | 22.6% | 97% | 37.2% | – | 88.3% | 85.4% | 19.9% | 109% | 96.7% | -54.4% (active) | 101% | 97.5% | 95.4% | 94.6% |
| CCOC(=O)c1cc(C(=O)c2cc(OC)cc(OC)c2)n2ccc3ccccc3c12 | 116% | 108% | 89.9% | 98% | 88.8% | 98.2% | 102% | – | 82.5% | 92.8% | 95% | 74.7% | 102% | 99.2% | 84% | 108% | 100% | 99.5% |
| O=S(=O)(NCCNc1nccc(-c2c(-c3cccc(F)c3)nc3sccn23)n1)c1ccc(Br)cc1 | 31.7% | 58% | 45.5% | 83.6% | 47% | 77.3% | 8.47% (active) | 62.4% | – | 61.8% | 30.5% | 63.3% | 54.8% | 23.5% | 33.9% | 79.5% | 42.5% | 21.3% |
| CC(C)N1C(=O)/C(=C2\SC(=S)N(C(C)C)C2=O)SC1=S | 109% | 92.9% | 96.5% | 88% | 89.6% | 113% | 94.4% | 98.4% | – | 95.7% | 82.8% | 98.7% | 94.9% | 96.8% | 95% | 98.3% | 99.9% | 100% |
